An excerpt weighted towards active compounds, which were near 4% of everything screened.
D1 agonist: agonists of human D1 dopamine receptor; 1% of 360,000 active; HEK293 T-REx D1 cells, calcium flux, agonist mode; AID 504660; activation, % at 2 µM; P21728
Target sequence (P21728 whole entry, looked up): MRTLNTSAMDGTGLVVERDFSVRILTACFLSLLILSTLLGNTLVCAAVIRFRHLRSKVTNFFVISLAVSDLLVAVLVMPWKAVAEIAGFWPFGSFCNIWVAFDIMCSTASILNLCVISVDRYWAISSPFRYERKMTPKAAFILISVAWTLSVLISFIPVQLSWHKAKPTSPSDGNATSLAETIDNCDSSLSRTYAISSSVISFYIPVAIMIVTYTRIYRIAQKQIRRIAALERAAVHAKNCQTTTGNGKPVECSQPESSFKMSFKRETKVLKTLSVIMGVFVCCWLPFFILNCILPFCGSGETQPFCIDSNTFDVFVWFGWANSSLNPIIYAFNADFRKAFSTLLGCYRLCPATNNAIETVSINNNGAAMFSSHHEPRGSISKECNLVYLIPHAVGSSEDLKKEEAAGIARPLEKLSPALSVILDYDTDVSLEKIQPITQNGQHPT
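Agonism was scored from calcium flux recorded over 180 s (1 read/s) after pintool compound addition, following a 10-cycle baseline. Cells were inducible force-coupled HEK293 TREx D1, plated overnight at 30 C and loaded with no-wash calcium dye.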
D1 potentiator: potentiators of human D1 dopamine receptor. HEK293 TREx D1 cells, calcium flux, dopamine EC20 potentiation. potentiation, % at 10 µM. 0.036% of 360,000 active. P21728; in the data active = potentiation above about 30%
Glioma ERSR ind: inducers of ER stress response in human glioma cells | U87-MG GRP78 promoter luciferase reporter, 16 h | AID 602332 | Potency, µM, hits mostly activators | 0.02% of 420,000 active; active = well fitted activation curve with a large enough effect; also: series mostly up to about 76 µM; nearly all actives have a fitted effect of over 35% in size
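Stably transfected U87-MG human glioma cells carrying a GRP78-based luminescent sensor were seeded at 1000 cells/well, pin-dosed with compounds and incubated 16 h. Luciferase reagent was then added, and end-point luminescence was read after 10 min at room temperature.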
TRHR enhancer: allosterically enhances the human TRH receptor; enhancement, % at 2 µM; TRHR cells, fluo-8 calcium fluorescence, EC20 TRH enhancement; 0.66% of 360,000 active; AID 493056; in the data active = enhancement above about 30%
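Enhancer read-out: after compound pinning and an initial kinetic agonist-mode read, an EC20 of TRH (10 nM final) was injected and fluo-8 calcium signal (Ex 480/Em 530) followed at 1 s/cycle for 100 cycles in TRHR-expressing cells.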
D1 antag: antagonists of human D1 dopamine receptor | HEK293 TREx D1 cells, calcium flux, dopamine EC80; active compounds read low | 3.2% of 360,000 active | AID 504652 | P21728 | activity change, negative = inhibition, % at 10 µM; in the data active = activity change below about -30%
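Kinetic fluorescence of a calcium dye serves as the read-out. D1-expressing Hek293 Trex cells, induced overnight at 30 C, are exposed to compound for 180 s before an EC80 dopamine addition, then read 180 s further.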
TRHR agonist: agonists of human TRH receptor; activation, % at 2 µM; 0.18% of 360,000 active; TRHR cells, calcium flux fluo-8, FDSS agonist mode
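Agonist-mode FDSS calcium read (Ex 480/Em 530, 1 s cycles) in 1536-well TRHR cells with fluo-8 dye, after 10-cycle baseline and 23 nL compound addition; TRH at EC20 (10 nM final) added afterwards for the enhancer phase.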
A number is an active result. Rule as the data show it, unless noted: active = activation above about 30%; inactive = the rest.

`COc1ccc(CN2CCOc3ccc(CN4CCC(Oc5cccnc5)CC4)cc3C2)cc1` gave Glioma ERSR ind inactive.
For O=C(Cc1ccc(-n2cccc2)cc1)NCc1cccs1 the results were D1 agonist inactive, D1 potentiator inactive, Glioma ERSR ind inactive, TRHR enhancer inactive, D1 antag -34.0 and TRHR agonist inactive.
Screening CC(C)(C)NC(=O)COC(=O)Cc1ccc(Cl)cc1 returned D1 agonist inactive, D1 potentiator inactive, Glioma ERSR ind inactive, TRHR enhancer inactive, D1 antag inactive and TRHR agonist inactive.
Cc1nonc1C1CCCN1Cc1cn[nH]c1-c1ccc(-c2ccccc2)cc1 (configuration not stated) was read as D1 agonist inactive, D1 potentiator inactive, Glioma ERSR ind inactive, TRHR enhancer inactive, D1 antag inactive and TRHR agonist inactive.
Screening O=C(COc1ccc(S(=O)(=O)NC2CCCCC2)cc1)N1CCN(c2ccc(F)cc2)CC1 returned D1 agonist inactive, D1 potentiator inactive, Glioma ERSR ind inactive, TRHR enhancer inactive, D1 antag -30.3 and TRHR agonist inactive.
`O=C(NN1C(=O)/C(=C/c2ccc(O)c([N+](=O)[O-])c2)SC1=S)c1ccccc1Cl` gave D1 agonist inactive, D1 potentiator inactive, Glioma ERSR ind inactive, TRHR enhancer inactive, D1 antag inactive and TRHR agonist inactive.
O=C(CN1CCOCC1)n1c2ccccc2c2ccccc21 was read as D1 agonist inactive, D1 potentiator inactive, Glioma ERSR ind inactive, TRHR enhancer inactive, D1 antag inactive and TRHR agonist inactive.
For COc1cccc(C(=O)Nc2ccccc2OCc2cc(=O)n3ccccc3n2)c1 the results were D1 agonist inactive, D1 potentiator inactive, Glioma ERSR ind inactive, TRHR enhancer inactive, D1 antag -33.8 and TRHR agonist inactive.
`O=C1c2ccccc2-c2onc3c(Oc4ccccc4)cc(O)c1c23` gave D1 agonist inactive, D1 potentiator inactive, TRHR enhancer inactive, D1 antag inactive and TRHR agonist inactive.
`Cc1ccc(S(=O)(=O)N2[C@@H](c3ccccc3)C(C(=O)O)=CC[C@H]2c2ccc(Cl)c(Cl)c2)cc1` gave D1 agonist inactive, D1 potentiator inactive, Glioma ERSR ind inactive, TRHR enhancer inactive, D1 antag inactive and TRHR agonist inactive.
Cc1c(O)ccc2c1OCO2 was read as Glioma ERSR ind inactive.
For O=C(CCNC(=O)C1CCN(S(=O)(=O)c2ccccc2)CC1)NCc1ccncc1 the results were D1 agonist inactive, D1 potentiator inactive, Glioma ERSR ind inactive, TRHR enhancer inactive, D1 antag inactive and TRHR agonist inactive.
Cc1ccc(S(=O)(=O)c2nc(Nc3nccs3)sc2Cl)cc1 was read as D1 agonist inactive, D1 potentiator inactive, Glioma ERSR ind inactive, TRHR enhancer 30, D1 antag inactive and TRHR agonist inactive.
Screening O=C(c1cc(-c2ccc(Cl)c(Cl)c2)on1)N1CCN(c2ccccc2)CC1 returned D1 agonist inactive, D1 potentiator inactive, Glioma ERSR ind inactive, TRHR enhancer inactive, D1 antag -31 and TRHR agonist inactive.
`Cc1cccc(CCNC(=O)c2sc3nc4n(c(=O)c3c2C)CCCC4)c1` gave D1 agonist 32, D1 potentiator inactive, Glioma ERSR ind inactive, TRHR enhancer inactive, D1 antag inactive and TRHR agonist inactive.
Screening CCCCCC(=O)NC(=S)Nc1ccc(N2CCCCC2)c(Cl)c1 returned D1 agonist inactive, D1 potentiator inactive, Glioma ERSR ind inactive, TRHR enhancer inactive, D1 antag inactive and TRHR agonist inactive.
C(=Nc1cnc2ccccc2c1)c1ccncc1 was read as Glioma ERSR ind inactive.
CC(C)C[C@H]1CN=C(Nc2ccccc2)N1CCCC1CCCC1 was read as D1 agonist 41, D1 potentiator inactive, Glioma ERSR ind inactive, TRHR enhancer inactive, D1 antag inactive and TRHR agonist inactive.
Screening CN(C)S(=O)(=O)c1cccc(NC(=O)COC(=O)CCC(=O)c2cccs2)c1 returned D1 agonist inactive, D1 potentiator inactive, Glioma ERSR ind inactive, TRHR enhancer inactive, D1 antag -34 and TRHR agonist inactive.
For CCN(CC)c1ccc(N)cc1S(=O)(=O)Nc1ccccc1OC the results were D1 agonist inactive, D1 potentiator inactive, Glioma ERSR ind inactive, TRHR enhancer inactive, D1 antag -32 and TRHR agonist inactive.
For Nc1nc(N)c2cc(Sc3ccc4ccccc4c3)ccc2n1 the results were D1 agonist 33, D1 potentiator inactive, Glioma ERSR ind inactive, TRHR enhancer inactive, D1 antag inactive and TRHR agonist inactive.
Cc1cccc(C(=O)N/N=C/c2ccncc2)c1 was read as D1 agonist inactive, D1 potentiator inactive, Glioma ERSR ind inactive, TRHR enhancer inactive, D1 antag -37 and TRHR agonist inactive.
For Cc1ccccc1-c1nc(CN2CCC(C(=O)NCc3cccnc3)CC2)c(C)o1 the results were D1 agonist inactive, D1 potentiator inactive, Glioma ERSR ind inactive, TRHR enhancer inactive, D1 antag inactive and TRHR agonist inactive.
Screening CC(=O)C1=C(O)C(=O)N(c2cccc(C(=O)O)c2)C1c1ccccc1F (configuration not stated) returned D1 agonist inactive, D1 potentiator inactive, Glioma ERSR ind inactive, TRHR enhancer inactive, D1 antag -87.1 and TRHR agonist inactive.
For C/C(N)=C(/C#N)C(=O)COC(=O)c1ccccc1O the results were D1 agonist inactive, D1 potentiator inactive, Glioma ERSR ind inactive, TRHR enhancer inactive, D1 antag inactive and TRHR agonist inactive.
Screening Oc1sc(C=Nc2ccccc2)c2ccccc12 returned D1 agonist 172, D1 potentiator inactive, Glioma ERSR ind inconclusive, TRHR enhancer inactive, D1 antag inactive and TRHR agonist 39.
Screening Cc1ccc(S(=O)(=O)c2c(C)cc(C)nc2Cl)cc1 returned D1 agonist inactive, D1 potentiator inactive, Glioma ERSR ind inactive, TRHR enhancer inactive, D1 antag inactive and TRHR agonist inactive.
For Cn1c(=O)c(NCCO)c2c3c(cccc31)C(=O)c1ccccc1-2 the results were D1 agonist 441.8, D1 potentiator inactive, Glioma ERSR ind inactive, TRHR enhancer inactive, D1 antag -41.9 and TRHR agonist 268.9.
For Cc1ccc(S(=O)(=O)/N=C2/NC(=O)/C(=C/c3ccc(Br)o3)S2)cc1 the results were D1 agonist inactive, D1 potentiator inactive, Glioma ERSR ind inactive, TRHR enhancer inactive, D1 antag inactive and TRHR agonist inactive.
`O=C(Nc1ccc(N2CCN(C(=O)c3ccco3)CC2)cc1)c1ccc(Br)cc1` gave D1 agonist inactive, D1 potentiator inactive, Glioma ERSR ind inactive, TRHR enhancer inactive, D1 antag -31.8 and TRHR agonist inactive.

Compound activity from PubChem BioAssay.
